Consider three molecules from PubChem BioAssay AID2284381 (EPA ToxCast).

Results filed as inconclusive are left out. Calls of active or inactive are those of the source. The calls were made as follows: active = hit-call score of the fitted dose curve at least 0.9, where 1 is the maximum; inconclusive = response in the unintended direction; inactive = score below 0.9.

The experiment has as its system Japanese medaka Retinoid X Receptor beta (RXRb), gene 100125505. Kind of experiment: ATG_jmRXRb_EcoTox2: Attagene TRANS-FACTORIAL EcoTox-2 HepG2 Assay for Japanese medaka Retinoid X Receptor beta (RXRb). The procedure: ATG_EcoTox2 is a cell-based, multiplexed assay created by modifying the existing Attagene TRANS-FACTORIAL system to include a panel of nuclear receptors from some or all the following species: human (Homo sapiens), african clawed frog (Xenopus laevis), rainbow trout (Oncorhynchus mykiss), japanese medaka (Oryzias latipes), and zebrafish (Danio rerio). The ECOTOX2-FACTORIAL format uses HepG2, a human liver cell line, with measurements taken at 24 hours after chemical dosing in a 24-well plate. ATG_jmRXRb_EcoTox2 is one of 29 assay components calculated in the ATG_EcoTox2 assay. It is designed to make measurements of mRNA induction, a form of inducible reporter, as detected with fluorescence intensity signals by Reverse transcription polymerase chain reaction (RT-PCR) and Capillary electrophoresis technology.The assay endpoint ATG_jmRXRb_EcoTox2 was analyzed in the positive analysis fitting direction relative to DMSO as the negative control and baseline of activity. Using a type of inducible reporter, measures of mRNA for gain-of-signal activity can be used to understand the reporter gene at the transcription factor-level as they relate to the gene RXRb. Furthermore, this assay endpoint can be referred to as a primary readout, because this assay has produced multiple assay endpoints where this one serves a reporter gene function. […]
Human liver HepG2 cells are transiently transfected with multiple reporter transcription units (MRTUs) in 6-well plates using FuGene 6 reagent (Roche; 3 ml FuGene/1 mg DNA). […] A major difference between the CIS and TRANS system is that in CIS activities of endogenous TFs are measured, whereas the TRANS assay evaluates changes in activities of exogenous, chimeric NR-Gal4 proteins. […] The fragments were purified using Qiaquick PCR columns (Qiagen), analyzed on an ABI 3130xL genetic analyzer (Applied Biosystems) with peak positions identified by using a set of X-rhodamine (ROX)-labeled MapMarker1000 molecular weight standards (BioVentures). […]
By AC50 is commonly meant the midpoint of the concentration-response curve, whichever way the signal moves. Regarding `CCCCOCN(C(=O)CCl)c1c(CC)cccc1CC`, the concentration at half-maximal activity (AC50) is 50 µM (active).
Turning to `O=C(O)C(F)(F)C(F)(F)C(F)(F)C(F)(F)C(F)(F)C(F)(F)C(F)(F)F`, the concentration at half-maximal activity (AC50) is 31.4 µM (active).
Next, `[Cl][Sn]([c]1ccccc1)([c]1ccccc1)[c]1ccccc1`: 0.171 µM (active).
